SMILES strings stand for the structures. Among all 52,000 compounds or so, about 1,700 (3.3%) were called active. For the sample, actives were picked, then their nearest neighbours and some compounds at random. Values without a mark were called inactive. Rule as the data show it: active = survival mostly below about 52% (no sharp cut-off); inactive = mostly above about 56%.

The assay deals with Wild type. As to the kind of experiment: growth inhibition of S. aureus wild type versus tarO mutant, primary screen, teichoic acid synthesis inhibitors, RN4220, OD600 (AID 463173). The following applies: S. aureus RN4220 wild type/DeltatarO growth, OD600, 18 h, stronger effect = lower value, screened at 18.75 µg/mL (by protocol).
Consider `Cc1sc2nc(SCC(=O)N(CCO)CCO)n(C3CCCCC3)c(=O)c2c1C`, for which the survival was 106%.

`CCOc1ccccc1NC(=O)COC(=O)CC(C)(C)CC1=NS(=O)(=O)c2ccccc2N1`: the survival was 63%. As for `COc1ccc(-c2noc(-c3ccccc3NC(=O)c3cc(OC)c(OC)c(OC)c3)n2)cc1`, the survival was 79%. To `CCOc1cc(Cl)c(S(=O)(=O)n2cc(C)nc2CC)cc1Cl` belongs -7% (active). With `Cc1ccc(CCNC(=O)CCSCc2ccc(Cl)cc2)cc1`, the survival is 72%. Turning to `CSc1nc2sc3c(c2c(=O)n1Cc1ccccc1)CCC(C(C)(C)C)C3` (stereo not drawn), the survival is 113%.

With `COc1ccccc1N1CCN(CC(O)COc2ccc(Cl)c(C)c2)CC1` (stereo not drawn), the survival was 66%. Turning to `Nc1nc2nc(-c3ccccc3)cc(=O)n2[nH]1`, the survival was 59%. Turning to `Cc1ccc(N2CCN(C(=O)C3CCN(c4ncnc5c4nc4n5CCCCC4)CC3)CC2)c(C)c1`, the survival was 55%. For the compound `COC(=O)c1cc(S(=O)(=O)N2CCN(c3cccc(C)c3)C(C)C2)c[nH]1` (stereo not drawn), the survival is 98%.

Consider `O=S(=O)(c1ccccc1)c1nnn2c1nc(NCc1ccc(Cl)cc1)c1sccc12`, for which the survival was 88%. Consider `CCOc1cccc(C(=O)Nc2ccc(-c3nc4cc(C)cc(C)c4o3)cc2)c1`, for which the survival is 82%.

Turning to `COC(=O)c1cc2oc(C)cc2n1Cc1ccc(Cl)cc1`, the survival is 72%.

As to `O=C(NCCc1ccc(Cl)cc1)C1COc2ccccc2C1` (stereo not drawn), the survival is 88%.

`CCOC(=O)c1c(C)[nH]c(C)c1S(=O)(=O)N1CCC(C(=O)Nc2ccc(C)c(Cl)c2)CC1`: the survival was 63%. Next, `Cc1ccc(-c2nc3ncccc3o2)cc1NC(=O)COc1ccc(C(C)C)cc1`: 11% (active); `Cc1cccc(-c2nc(CSCC(=O)N3CCN(c4cccc(C)c4C)CC3)c(C)o2)c1`: 0% (active). Next, `COc1ccc(-c2noc(CCC(=O)NCc3ccc(C)cc3)n2)cc1`: 94%; `Nc1ccc(N2CCN(c3ncc(C(F)(F)F)cc3Cl)CC2)c(C(F)(F)F)c1`: -14% (active); `COc1ccc(-c2noc(CN(C(C)C)S(=O)(=O)c3ccc(Br)cc3)n2)cc1`: 81%. `Cn1nnc2c(NCc3ccc(Cl)cc3)ncnc21`: the survival is 88%. Consider `Cc1ccc(C(=O)Nc2ccccc2)cc1S(=O)(=O)Nc1ccccc1`, for which the survival is 70%. To `COc1cccc(CNC(=O)c2cc(-c3ccc(Cl)cc3)n[nH]2)c1` belongs 136%; to `Cc1nn(C(=O)c2ccccc2)c(C)c1S(=O)(=O)N1CCCCCC1`, 80%; to `COc1ccc(Cc2nc3ccc(C(=O)NCCc4ccc(OC)c(OC)c4)cc3o2)cc1`, 68%.

For the compound `CCOC(=O)c1ccc(N2CCN(c3cccc(Cl)c3)CC2)c(NC(=O)Nc2ccc(Cl)cc2)c1`, the survival was 76%. With `O=C(Nc1ccc(NC(=O)c2cccs2)cc1)c1ccc(Cl)cc1`, the survival is 81%. `O=C(Nc1c(C(=O)N2CCN(c3ccccc3)CC2)oc2ccccc12)c1ccc(Br)o1`: the survival is 81%. For `COC(=O)c1sccc1S(=O)(=O)N(CC(=O)Nc1cccc(C)c1C)c1ccc(C)c(C)c1`, the survival is 69%.

Turning to `CCOc1ccc(C(=O)c2cn(CC(=O)Nc3cc(OC)ccc3OC)c3cc(OC)c(OC)cc3c2=O)cc1`, the survival was 68%. Next, `COc1ccc(Br)cc1S(=O)(=O)Nc1cc(-c2cn3ccccc3n2)ccc1C`: 63%; `Cc1nc2nc(SCC(=O)NCc3ccccc3Cl)nn2c(C)c1Cc1ccccc1`: 68%. With `COc1cccc(CNC(=O)c2cc(S(=O)(=O)N3CCCCC3)cn2C)c1`, the survival is -2% (active). Take `CCOc1ccc(CNS(=O)(=O)c2c(C(=O)N3CCC(C)CC3)c(C)n(C)c2C)cc1OC`: the survival is 71%. Next, `Cc1cc(C)cc(OC(=O)c2cc(-c3ccc(Cl)cc3)on2)c1`: 87%; `CCOC(=O)c1c(NC(=O)C(C)Oc2ccccc2F)sc(C(C)=O)c1C` (stereo not drawn): 65%; `Clc1cccc(N2CCN(c3nc4ccccc4n4cnnc34)CC2)c1`: 70%. For the compound `COC(=O)c1ccc(NC(=O)Cn2nc(C(=O)Nc3ccc(C)cc3)ccc2=O)cc1`, the survival was 85%.

Consider `Cc1c(Cl)cccc1-n1ncc(C(=O)NC2CCCCC2)c1C1CCN(C(=O)OC(C)(C)C)CC1`, for which the survival is 75%. As for `Cc1nn2c(C)c(C(=O)N3CCN(c4ccc(Cl)cc4)CC3)cnc2c1-c1ccc(F)cc1`, the survival was 72%. Regarding `CCn1cc(C(=O)N2CCN(c3cc(Cl)ccc3C)CC2)c(=O)c2cc(S(=O)(=O)N3CCOCC3)ccc21`, the survival was 86%.

For `COc1nc(C)c(/C=C/C(=O)N(C(=O)NC2CCCCC2)C2CCCCC2)c(OC)n1`, the survival is 101%. Consider `CCCn1c2ccccc2c2cnn(CC(=O)NCCCN3CCCCC3)c(=O)c21`, for which the survival is 78%.

On to `Cc1ccc(-n2ncc3c(N4CCN(c5ccccc5)CC4)ncnc32)cc1C`, for which the survival is 69%.

In the case of `CCN(CC)C(=O)C1CCN(Cc2ccccc2F)CC1`, the survival was 107%. To `Cc1ccc(C)c(N(C)C(=O)c2cc3c(s2)-c2ccccc2OC3)c1` belongs -2% (active); to `COc1cc(NC(=O)c2sc3nc4n(c(=O)c3c2C)CCCCC4)cc(OC)c1OC`, 80%.

For `CCOC(=O)C1CCCN(C(=O)c2ccc(-n3ccc4ccccc43)s2)C1` (stereo not drawn), the survival is -3% (active). Take `Cc1cc(N2CCC(C)CC2)nc2ccc(NC(=O)/C=C/c3cccc(Cl)c3)cc12`: the survival is 69%. `COCCc1nn2c(=O)cc(COC(=O)COc3ccccc3C)nc2s1`: the survival was 80%. `O=C(c1ccco1)n1nc(-c2ccccc2)nc1NCc1ccc(Cl)cc1`: the survival is 85%. Turning to `CCOc1cccc2cc(-c3cn4c(n3)sc3ccccc34)c(=O)oc12`, the survival is 64%.

With `Cc1ccc(-n2c(=O)c3cccnc3n2CC(=O)Nc2ccc(C)cc2Cl)cc1`, the survival is 113%. With `CCN1CCN(c2cc(C)c3cc(NC(=O)c4cc(OC)c(OC)c(OC)c4)ccc3n2)CC1`, the survival is 73%. To `Cc1cc(Br)cc2c1N(Cc1ccccc1OC(C)C)C(=O)C2=O` belongs 26% (active). Regarding `CC(C)CCNC(=O)CCCN1C(=O)c2ccccc2Sc2ncccc21`, the survival was 85%. Consider `O=C(Nc1ccc(N2CCOCC2)c(C(=O)O)c1)c1ccc(Br)cc1`, for which the survival was 0% (active). Next, `Cc1ccc(S(=O)(=O)C2(C(=O)Nc3ccc(Cl)c(C(F)(F)F)c3)CC2)cc1`: 41% (active); `COc1ccc(C2CC(=O)c3cc(-c4nc(-c5cccc(Cl)c5)cs4)c(=O)[nH]c3C2)cc1` (stereo not drawn): 67%. As to `CCCCn1c(SCC(=O)c2ccccc2)nc2c(sc3ccccc32)c1=O`, the survival was -1% (active). Take `O=C(NCCC1=CCCCC1)c1ccc2c(=O)n3nc(Nc4ccccc4)sc3nc2c1`: the survival is 72%. For the compound `Nc1ncnc2sc3c(c12)CCCC3`, the survival was 109%. For the compound `COc1ccc(-c2cc(C(F)(F)F)c(C#N)c(SCC(=O)Nc3cccc(C)c3)n2)cc1`, the survival is 74%. With `Cc1nn2c(C)c(C(=O)NCc3cccc(Br)c3)cnc2c1-c1ccccc1`, the survival is 53%. Take `Cc1ccc(Cn2cc(C(=O)c3ccc(C)cc3)c(=O)c3ccc(C)nc32)cc1`: the survival is 20% (active). In the case of `CCn1cc(S(=O)(=O)c2cc(C)cc(C)c2)c(=O)c2cc(F)c(N3CCCC3)cc21`, the survival is 129%. Take `O=C(Cn1c2ncccc2c(=O)n1-c1ccccc1)NCc1ccccc1`: the survival was 80%.

Regarding `COc1ccc(OC)c(Nc2nc3ccccc3n3c(C)nnc23)c1`, the survival was 83%. Consider `Cc1cc(N2CCC(C(=O)N(CC(C)C)CC(C)C)CC2)n2nc(C)c(-c3ccc(Cl)cc3)c2n1`, for which the survival is 91%.

`Cc1ccccc1C(=O)Nc1cccc(C(=O)OCc2cc(=O)n3ccsc3n2)c1`: the survival is 64%. In the case of `CCOC(=O)n1c(SCC)nc2ccccc21`, the survival is 104%. Regarding `O=S(=O)(Nc1ccc(-c2ccc(N3CCCC3)nn2)cc1)c1ccc(C(F)(F)F)cc1`, the survival was 64%.

For the compound `Cc1ccc(CNC(=O)Cn2c(=O)ccc3cc(S(=O)(=O)N4CCC(C)CC4)ccc32)cc1`, the survival is 10% (active). `CCC(C)NC(=O)CCC(=O)N1Cc2ccccc2Oc2ncccc21` (stereo not drawn): the survival is 121%.

Consider `Cc1ccc(O)c(-c2n[nH]c3c2C(c2ccccc2F)N(Cc2ccco2)C3=O)c1` (stereo not drawn), for which the survival was 11% (active). Take `COc1ccc(CNc2oc(COc3cccc(C)c3)nc2C#N)cc1`: the survival was 63%. As to `COC(=O)c1cc2sc(C)cc2n1Cc1cccc(OC)c1`, the survival is 0% (active).

For the compound `COc1ccccc1NC(=O)c1cnc(SCC(=O)N2CCOCC2)n(C)c1=O`, the survival is 77%. Next, `O=C(NCC1CCCO1)C1CC(=O)N(c2ccccc2)C1` (stereo not drawn): 123%. `N#Cc1c(-n2ncnc2-c2ccc(F)cc2)sc2c1CCCCC2`: the survival was -2% (active). `Cc1ccc2nc(NC(=O)CSc3nccn3Cc3ccc(Cl)cc3)sc2c1`: the survival is 72%. Next, `Cc1ccc(S(=O)(=O)N2CCC(C(=O)NCc3ccccc3Cl)CC2)cc1`: 64%; `Cc1ccc(N(C)S(=O)(=O)c2nnc(NC(=O)CC(C)C)s2)cc1`: 87%. Turning to `O=C(O)CCSc1nnnn1-c1ccccc1`, the survival is 114%. To `COc1ccccc1Cn1cc(C(=O)c2ccc(C)cc2)c(=O)c2cc(F)cc(F)c21` belongs 81%. With `CC1=C(c2ccc(Cl)cc2)S(=O)(=O)N=C1N1CCC(C(=O)NCCc2ccco2)CC1`, the survival is 55%. Turning to `Cc1ccccc1OC(=O)c1cc(-c2ccc3c(c2)OCCO3)on1`, the survival was -6% (active). Regarding `COc1ccc(-c2nc3ccccc3n3c(-c4ccccc4)c4c(=O)n(C)c(=O)n(C)c4c23)cc1`, the survival is 80%. As to `Cc1ccc(CNC(=O)c2cc(S(=O)(=O)N3CCCCCC3)cn2C)cc1`, the survival was 81%. Consider `COc1cc(-c2ccno2)ccc1S(=O)(=O)N1CCN(c2ccc(F)cc2)CC1`, for which the survival was 63%. For the compound `CCOc1ccc(-n2c(=O)c3c(C)c(C)sc3n(CC(=O)C(C)(C)C)c2=O)cc1`, the survival was 125%. For `Cc1ccc(Cn2cc(S(=O)(=O)c3cccc(C)c3)c(=O)c3cc(F)c(N4CCOCC4)cc32)cc1`, the survival is 82%. On to `COc1ccc(C)cc1NC(=O)c1cc2c(s1)-c1ccccc1SC2`, for which the survival is 46%. Take `Cc1cc(C)n(-c2nc3ccccc3nc2Nc2cc(Cl)ccc2C)n1`: the survival was 131%.

Turning to `O=C(COCc1cc(-c2ccco2)on1)Nc1cc(Cl)ccc1O`, the survival was -2% (active). Next, `CCCCS(=O)(=O)c1oc(-c2cccs2)nc1S(=O)(=O)c1ccccc1`: 0% (active); `COc1ccc(C(=O)/C=C/c2cn(CC(O)CN(CC(C)C)CC(C)C)c3ccccc23)cc1` (stereo not drawn): 44%; `Cc1nn(-c2ccccc2)c2sc(C(=O)Nc3ccccc3Br)cc12`: 7% (active). Next, `O=C(c1noc2c1CCCCC2)N1CCN(c2cccc(Cl)c2)CC1`: 73%.

Consider `COc1ccc(CCNC(c2ccc(F)cc2)c2nnc(-c3ccccc3Cl)o2)cc1OC` (stereo not drawn), for which the survival was 49%.

In the case of `Cc1ccc(C)c(N2CCN(C(=O)C3CCN(Cc4nc(-c5cccc(Cl)c5)oc4C)CC3)CC2)c1`, the survival is 3% (active). With `O=C(c1ccc2c(Cl)c3c(nc2c1)CCCC3)N1CCN(c2ccccc2)CC1`, the survival was 0% (active). For `CC(C)c1ccc(C2c3c(-c4ccccc4O)n[nH]c3C(=O)N2CCc2ccccc2)cc1` (stereo not drawn), the survival was 64%.
